Screen size: about 85,000 compounds; about 120 (0.14%) were called active. Many of the other results were omitted from the sample, so actives are more common in it than they were. Values without a mark were called inactive.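 Rule for the calls: active = inhibition above 20%; inactive = inhibition below 20%.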
experiment: clotrimazole potentiators killing Candida biofilms, primary screen, with clotrimazole, Alamar Blue (AID 834);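 note: preformed 24 hr biofilms exposed to compound for 48 hr; 0% = biofilm without compound and 100% = blank killed by clotrimazole plus chlorhexidine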; settings: C. albicans biofilm + clotrimazole, at 6 µM, stronger effect = higher value

| SMILES | inhibition |
| --- | --- |
| C=CCn1c(-c2ccc3[nH]c(C)c(C)c3c2)n[nH]c1=S | 0.31% |
| CCOC(=O)c1c(NC(=O)CSc2nnc(CNc3ccc(C)cc3C)o2)sc(C)c1C | 0.89% |
| COC(=O)c1sccc1-n1cccc1C(=O)C(=O)N1CCCCC1 | 6.37% |
| CCCCNC(=O)C1CCCNC1=O (stereo unspecified) | 1.47% |
| CCOc1ccc(NC(=O)N(CC(C)C)CC(C)C)cc1 | -5.95% |
| O=C(c1cccc(F)c1)N1CCC(O)(c2cccnc2)CC1 | 8.81% |
| O=c1[nH][nH]c(C(F)(F)F)c1C=NCc1ccccc1Cl | -3.59% |
| CC(=O)Nc1ccc(NC(=O)CSCc2cnn(-c3ccccc3)c2-n2cccc2)cc1 | 5.53% |
| C=CCN(C(=O)Cn1ncc2c1-c1cc(C)ccc1OC2)c1ccccc1 | 3.48% |
| Brc1ccc(-c2nnc(-c3ccccc3)o2)o1 | 6.11% |
| CC(=O)C1=C(C)NC(C)=C(C(C)=O)C1c1cn(-c2ccccc2)nc1-c1cccs1 | 4.22% |
| O=C(NCC1CCCO1)c1ccc2ccccc2n1 (stereo unspecified) | 2.84% |
| CC(C)(CNC(=O)c1cc(=O)[nH]c2ccccc12)N1CCOCC1 | 6.02% |
| CCOC(=O)c1cnc(SCc2nc(N)nc(Nc3ccc(OC)cc3)n2)nc1N | 1.79% |
| CC1(C)NC(=O)N(CCCCSc2ccc(Cl)cc2)C1=O | 4.05% |
| CCN(CC)C(=O)CN(c1cccc(OC)c1)S(=O)(=O)c1ccc(C)cc1 | 3.27% |
| Cc1ccc(OC(=O)c2ccccc2C(=O)OCC(F)(F)C(F)F)cc1 | -0.38% |
| COCC(=O)Nc1ccc(Br)cc1 | 5.17% |
| Cc1nnc(SCC(=O)NC2CCCC2)s1 | 1.39% |
| CCC(=O)Nc1ccc(S(=O)(=O)NCC2CCCO2)cc1 (stereo unspecified) | 5.21% |
| Cc1ccccc1-c1nnc(SCC(=O)NCc2ccc3c(c2)OCO3)n1C | 4.85% |

| SMILES | inhibition |
| --- | --- |
| Cc1ccc(C(=O)N/N=C/c2sc(=O)n(Cc3cccc(C(=O)O)c3)c2Cl)cc1 | 8.24% |
| CCc1ccc(NC(=O)CN2C(=O)CSC2=O)cc1 | 5.49% |
| CCS(=O)(=O)NCCc1ccc(OC)c(OC)c1 | -1.71% |
| Cc1ccc(CCN2CC(C(=O)O)CC2=O)cc1 (stereo unspecified) | 2.77% |
| CC(C)Oc1ccc(C(=O)NC(C)(C)CO)cc1 | 0.21% |
| CCOC(=O)C1CSC(CC(=O)Nc2ccc(OCC)cc2)C(=O)N1 (stereo unspecified) | 3.56% |
| CCn1c(=O)c(=O)n(CC)c2cc(S(=O)(=O)N3CCc4ccccc43)ccc21 | 1.66% |
| C=C(Cl)COC(=O)C1C2C=CC(C2)C1C(=O)O (stereo unspecified) | 6.89% |
| CC(C)OC(=O)CN1C(=O)C(=O)c2ccccc21 | -1.96% |
| CCOc1ccc(S(=O)(=O)NCCSc2ccccc2)cc1 | -7.35% |
| Cc1ccc(Cc2c(C)nc3nc(SCC(=O)NCCN4CCOCC4)nn3c2C)cc1 | -3.03% |
| CCCn1c(C)cc(C(=O)COC(=O)c2c(C)nn(-c3ccccc3)c2C)c1C | -1.14% |
| COc1ccc(NC(=O)Cn2c(=O)n(Cc3ccco3)c(=O)c3ccccc32)cc1 | 7.9% |
| O=C1N=C(N2CCCC2)S/C1=C\c1cccc(Br)c1 | 2.13% |
| COc1ccc(NC(=O)C2C3C=CC(C3)C2C(=O)NCc2ccccn2)c(OC)c1 (stereo unspecified) | 3.96% |
| O=C(CN1CCOCC1)Nc1ccccc1 | 2.89% |
| CC(=O)NC1=NN(C(C)=O)C(C)(c2ccc(Cl)s2)S1 (stereo unspecified) | 6.61% |
| COCCNC(=O)COc1ccccc1C | 4.87% |
| CCOC(=O)c1ccc2c(c1)nc(SCC(=O)NC(C)C)n2CC | -0.28% |
| CCn1c(CC(=O)Nc2ccc(C)cc2)nnc1SCC(=O)Nc1nc(C)cs1 | 5.16% |
| COc1ccccc1C(c1nnnn1C(C)(C)C)N1CCN(Cc2ccccc2)CC1 (stereo unspecified) | -0.02% |

| SMILES | inhibition |
| --- | --- |
| Fc1ccccc1/C=C1\CCCC2=C1Nc1ncnn1C2c1ccccc1F (stereo unspecified) | 56.5% (active) |
| COc1cc(C)c(C(C)C)cc1S(=O)(=O)n1ccnc1 | 1.15% |
| CCOC(=O)c1cnc(SCC(=O)Nc2ccccc2C(=O)OC)nc1N | 4.94% |
| COc1ccc(CCNc2ncnc3nc[nH]c23)cc1OC | 22.7% (active) |
| Cc1ccccc1CSCCNC(=O)c1ccc(Cl)c(S(=O)(=O)N2CCOCC2)c1 | 3.05% |
| COC(=O)c1cccc(-n2[nH]nnc2=S)c1 | -3.99% |
| O=C(c1ccccc1Oc1ccccc1)N1CCN(c2ccc(F)cc2)CC1 | 6.89% |
| COc1ccc(Nc2ncc(C(=O)N3CCN(c4ccccc4OC)CC3)c3ccccc23)cc1 | 10.1% |
| COc1ccc(CNCCCO)cc1OC | 5.75% |
| Cc1cccn2c(=O)c(/C=C(\C#N)S(=O)(=O)c3ccc(Cl)cc3)c(N3CCC(C(N)=O)CC3)nc12 | 45.2% (active) |
| CCCc1nc(NCc2ccc3c(c2)OCO3)c2nnn(Cc3ccccc3Cl)c2n1 | 7.6% |
| Cn1c2c(c(=O)n(C)c1=O)C(c1cccc([N+](=O)[O-])c1)Nc1ccccc1O2 (stereo unspecified) | 6.05% |
| COc1ccc(CCN2C(=O)C3CC=C(C)CC3C2=O)cc1OC (stereo unspecified) | 1.85% |
| CCn1c(Cc2cccs2)nnc1SCC(=O)c1ccc(C)cc1 | 5.86% |
| CCCOc1cc(C)c(S(=O)(=O)n2nnc3ccccc32)cc1C | 2.8% |
| Cc1ccc(-n2c(CNc3ccc(F)cc3)nnc2SCC(=O)N2CCOCC2)cc1 | 3.95% |
| COC(=O)[C@@H](NC(=O)Nc1cc(Cl)ccc1C)C(C)C | 10.7% |
| CCOC(=O)C(C)n1cnc2sc(C)c(C)c2c1=O (stereo unspecified) | 9.63% |
| CN(C)S(=O)(=O)c1ccc(N2CCCC2)c(C(=O)NCc2ccccc2)c1 | -0.61% |
